This note sets out measurements from PubChem BioAssay AID1779 (Sanford-Burnham Center for Chemical Genomics, 2009).

The campaign covered roughly 290,000 compounds. About 160 (0.055%) were called active. Only a selection was taken, and actives are over-represented in it overall. Unmarked numbers belong to inactive results. No stated cut-off is given here; in the data, active means inhibition above about 50%; inactive means the rest.

In this assay the target is Tyrosine-protein phosphatase non-receptor type 22 (Homo sapiens) (UniProt Q9Y2R2). In words: PTPN22 lymphoid phosphatase activity blockers – biochemical, fluorescence intensity, uHTS (AID 1779).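 Further: plate controls were vehicle with enzyme for no effect and no enzyme for full effect.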 The following applies: recombinant LYP phosphatase, at 11.5 µM, active compounds read high.
Tyrosine-protein phosphatase non-receptor type 22 (Homo sapiens), sequence (Q9Y2R2 whole entry, looked up): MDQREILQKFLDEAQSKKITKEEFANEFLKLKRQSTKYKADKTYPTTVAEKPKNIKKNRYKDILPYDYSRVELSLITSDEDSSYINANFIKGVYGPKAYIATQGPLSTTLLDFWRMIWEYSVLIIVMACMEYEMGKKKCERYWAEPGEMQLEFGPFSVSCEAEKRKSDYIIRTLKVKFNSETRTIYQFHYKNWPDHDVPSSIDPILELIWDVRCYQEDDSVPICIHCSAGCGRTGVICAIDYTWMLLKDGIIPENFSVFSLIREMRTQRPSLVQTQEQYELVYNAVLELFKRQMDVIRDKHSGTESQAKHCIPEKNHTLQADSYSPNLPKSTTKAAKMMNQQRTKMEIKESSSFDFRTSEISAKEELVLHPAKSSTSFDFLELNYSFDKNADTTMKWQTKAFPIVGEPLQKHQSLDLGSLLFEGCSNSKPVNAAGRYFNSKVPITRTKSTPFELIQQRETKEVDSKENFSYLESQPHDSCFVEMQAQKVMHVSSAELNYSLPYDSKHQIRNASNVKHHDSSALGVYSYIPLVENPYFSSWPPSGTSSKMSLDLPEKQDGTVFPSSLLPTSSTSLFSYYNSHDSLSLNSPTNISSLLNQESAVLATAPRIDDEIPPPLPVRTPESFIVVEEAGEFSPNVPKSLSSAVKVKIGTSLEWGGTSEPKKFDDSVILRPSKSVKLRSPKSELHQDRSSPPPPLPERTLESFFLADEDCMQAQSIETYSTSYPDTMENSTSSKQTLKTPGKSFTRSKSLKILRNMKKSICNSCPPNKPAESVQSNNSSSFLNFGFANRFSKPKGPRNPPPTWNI
Turning to `Cc1nc2c(=O)n(C)c(=O)nc-2n(C)n1`, the inhibition is 87.9% (active). The same measure for `CN(C)CC1CSCCC1(O)c1ccc(C(F)(F)F)cc1` (stereo not given): -5.6%; for `O=c1c2ccccc2nc(/C=C/c2ccccc2)n1-c1ccc(O)cc1`: 3.1%; for `CCCc1nc2ccccc2c(=O)n1-c1ccc(OC)cc1`: 2.2%.

`C=CCC1C(=O)NC(=S)NC1=O`: the inhibition was 4.3%.

Turning to `CCn1nc(-c2cccs2)nc2c(=O)n(C)c(=O)nc1-2`, the inhibition was 52.8% (active). Take `CCN1CCN(c2ccc([N+](=O)[O-])cc2C=C2C(=O)NC(=O)NC2=O)CC1`: the inhibition is -8.1%.

With `C=CCN1C(=O)NC(=O)C(Cc2ccc(OC)c(OC)c2)C1=O` (stereo not given), the inhibition is 3.4%. As for `CCOC(=O)C(NC(=O)CC)(Nc1ccc(C(O)(C(=O)OCC)C(F)(F)F)cc1C)C(F)(F)F` (stereo not given), the figure is -6.6%. As for `O=c1c2ccccc2nc(-c2cccs2)n1-c1ccccc1`, the figure is -10.4%; as for `Cc1cccnc1-n1c(-c2ccccc2)nc2ccccc2c1=O`, -1.3%. As for `CCn1nc(/C=C/c2ccccc2)nc2c(=O)n(C)c(=O)nc1-2`, the figure is 79.3% (active); as for `CCC(=O)N1CC(=O)Nc2ccc(F)cc2C1c1ccc(F)cc1` (stereo not given), 1%; as for `c1nc2nc3c(c(N4CCNCC4)n2n1)CCCC3`, -3.9%.

For `CC(=O)c1ccc2c(c1)C1C(Cl)C(Sc3ccccc3[N+](=O)[O-])CC1C(c1ccccc1)N2` (stereo not given), the inhibition is 6%. As for `CCOC(=O)C(O)(c1ccc(NC(=O)Oc2ccccc2)cc1)C(F)(F)F` (stereo not given), the figure is -3.1%; as for `CCOC(=O)c1c(C)n(CC(O)CN2CCOCC2)c2cc(Br)c(OC)cc12` (stereo not given), -6.1%. The same measure for `CCOc1ccc(-n2c(-c3cccs3)nc3ccccc3c2=O)cc1`: 8.8%; for `COCc1cc(C2SCC(=O)Nc3c2c(=O)[nH]n3C(C)C)ccc1OC` (stereo not given): -11.3%; for `Cn1ncnc2c(=O)n(C)c(=O)nc1-2`: 71.9% (active). The same measure for `CN1CC(C(=O)c2ccc(F)cc2)C(c2ccc(F)cc2)C1` (stereo not given): -5.4%; for `CCOC(=O)C(NC(=O)CCl)(Nc1ccc(C(O)(C(=O)OCC)C(F)(F)F)cc1)C(F)(F)F` (stereo not given): 82.4% (active); for `Cc1cccnc1-n1c(C)nc2ccccc2c1=O`: 90.2% (active). With `N=C1c2ccccc2CN1NC(=O)c1ccc(Br)cc1`, the inhibition is -5.9%. As for `CCn1nc(-c2ccccc2)nc2c(=O)n(C)c(=O)nc1-2`, the figure is 60.7% (active); as for `CCN(CC)C(=O)c1ccc2c(c1)C1C(Cl)C(Sc3ccccc3[N+](=O)[O-])CC1C(C(=O)O)N2` (stereo not given), 6.1%. The same measure for `CC(=O)c1ccc2c(c1)C1C(Cl)C(Sc3ccccc3[N+](=O)[O-])CC1C(C(=O)O)N2` (stereo not given): 51.4% (active). As for `COc1ccccc1N1CCN(CCc2ccccc2)CC1`, the inhibition was -7.3%. As for `O=P(Nc1ccccc1)(Nc1ccccc1)Oc1ccc(Cl)cc1`, the inhibition is -4%. The same measure for `CC(=O)C1C(=O)NC23CCCCC2C1c1ccccc1O3` (stereo not given): 1.8%; for `COc1ccc(-c2nn(CCC#N)cc2C(=O)Nc2ccccc2)cc1OC`: -8%; for `Cc1cc(OC(=O)c2cccs2)c2c3c(c(=O)oc2c1)CCCC3`: 2.4%.

Regarding `CCOP(=O)(/C=C(\Cl)c1ccccc1)C(O)c1ccc(F)cc1` (stereo not given), the inhibition is -5.3%. As for `CCCCNC(=O)Nc1ccc(C(O)(C(=O)OCC)C(F)(F)F)cc1` (stereo not given), the inhibition was -8.2%. The same measure for `COc1ccc(-n2c(/C=C/c3ccc(O)cc3)nc3ccccc3c2=O)cc1`: -7.8%; for `COc1ccc(-n2c(-c3ccccc3)nc3ccccc3c2=O)cc1`: -9.9%; for `c1ccc2c(CN3CCOCC3)c[nH]c2c1`: -8.9%. In the case of `COc1ccc(C(=O)N2CCC3(CC2)OCCO3)cc1`, the inhibition is -5%. The same measure for `Cc1ccc(-c2nc3ccccc3c(=O)n2-c2ncccc2C)cc1`: -0.2%. In the case of `S=P(Nn1cnnc1)(c1ccccc1)c1ccccc1`, the inhibition was 0.6%.
